High-throughput results (PubChem)
A selection: hits, their analogues and other compounds. The true share with any hit is near 2.9%.
MEKK3 PB1 HTS – modulators of MEKK3-MEK5 PB1 binding, primary screen, biochemical, wildtype MEKK3, multiplex bead flow cytometry, Alexa488-MEK5; Mitogen-activated protein kinase kinase kinase 3 (Homo sapiens), Q99759; bead-based flow cytometry, Alexa488-MEK5 binding to MEKK3; actives lie on both sides; 0 = blocked by unlabeled MEK5, 100 = vehicle; binding response (% of control), % at 10 µM; 1.4% of 290,000 active; AID 1529, 2009;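 active means binding response more than 3 SD above or below the average of its plate-row segment, actives on both sides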;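 further: Alexa488 bead fluorescence after subtracting the streptavidin-only scavenger bead signal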
Beta2AR agonist – beta2AR agonists driving receptor internalization, primary screen, cell-based, FAP fluorogen, flow cytometry | Am2.2-beta2AR cells | AID 504454, 2011 | 0.43% of 340,000 active | Beta-2 adrenergic receptor (Homo sapiens), P07550 | response, % (no concentration beside the values);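 active means response above a set limit, near 3 SD of response in nonfluorescent compounds, cut at about 42% in these data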
MEKK2wt PB1 HTS – modulators of MEK5 binding to wildtype MEKK2, primary screen, biochemical, multiplex bead flow cytometry, Alexa488-MEK5 | 1.1% of 290,000 active | Mitogen-activated protein kinase kinase kinase 2 (Homo sapiens), Q9Y2U5 | Alexa488-MEK5 binding to MEKK2 WT; actives lie on both sides | binding response (% of control), % at 10 µM; in the data active means binding response below about 67% or above about 130%
MEKK2mut PB1 HTS – MEK5 binding signal on mutant MEKK2 PB1, primary screen, biochemical, multiplex bead flow cytometry, Alexa488-MEK5; AID 1530, 2009; Alexa488-MEK5 binding to MEKK2 mutant; 0.35% of 290,000 active; percent response, % at 10 µM; in the data active means percent response above about 24%, passing the limit was not always enough
GRK2 inh – compounds blocking aptamer binding on GRK2 – biochemical, human GRK2, bead flow cytometry, HTS, primary screen; Beta-adrenergic receptor kinase 1 (Homo sapiens), P25098; FAM-aptamer displacement from GRK2; inhibition of aptamer binding, % at 10 µM; 0.59% of 330,000 active;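 active means inhibition of aptamer binding above 40%, roughly 3 SD of noise, on plates passing a quality check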;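 further: median bead fluorescence of bound FAM aptamer so fluorescent compounds give negative values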
Target sequence (P25098 whole entry, looked up): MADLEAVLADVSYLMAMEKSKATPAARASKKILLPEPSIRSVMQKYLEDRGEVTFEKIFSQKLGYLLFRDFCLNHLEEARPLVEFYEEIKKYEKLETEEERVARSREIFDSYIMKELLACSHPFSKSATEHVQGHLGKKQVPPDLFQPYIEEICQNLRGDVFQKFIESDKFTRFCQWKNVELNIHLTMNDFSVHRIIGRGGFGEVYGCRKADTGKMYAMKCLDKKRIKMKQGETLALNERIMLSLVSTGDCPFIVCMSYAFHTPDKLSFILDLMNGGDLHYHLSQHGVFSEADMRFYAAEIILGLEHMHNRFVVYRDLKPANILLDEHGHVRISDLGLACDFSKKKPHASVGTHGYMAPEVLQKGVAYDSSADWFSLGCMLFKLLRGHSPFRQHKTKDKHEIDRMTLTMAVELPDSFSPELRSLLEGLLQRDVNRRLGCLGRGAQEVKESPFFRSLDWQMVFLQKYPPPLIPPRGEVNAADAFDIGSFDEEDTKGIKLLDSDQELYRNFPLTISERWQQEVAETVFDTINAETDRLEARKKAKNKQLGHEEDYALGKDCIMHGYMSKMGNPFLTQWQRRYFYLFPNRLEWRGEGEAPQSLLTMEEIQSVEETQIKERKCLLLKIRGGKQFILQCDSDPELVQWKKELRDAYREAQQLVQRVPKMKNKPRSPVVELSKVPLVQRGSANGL
MEKK2wt confirm – modulators of MEK5 binding to wildtype MEKK2, confirmation, biochemical, single concentration, multiplex bead flow cytometry | shares compounds with MEKK3 PB1 HTS | Alexa488-MEK5 binding to MEKK2 WT; actives lie on both sides | binding response (% of control), % at 10 µM | 2.4% of 5,900 active | AID 1892, 2009; in the data active means binding response below about 16% or above about 210%; inactive means in between
MEKK2mut-MEK5 – mutant MEKK2 PB1-MEK5 binding signal retest – biochemical, single concentration, multiplex bead flow cytometry, confirmation; shares compounds with MEKK3 PB1 HTS; Alexa488-MEK5 binding to MEKK2 mutant; percent response, % at 10 µM; 2% of 5,900 active; in the data active means percent response mostly above about 71%, no sharp cut-off; inactive means mostly below about 38%;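 further: higher means compound restores mutant binding toward wildtype level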
MEKK3 confirm – MEKK3 wild-type PB1 binding to MEK5, inhibitors, confirmation, biochemical, bead multiplex flow cytometry, single concentration, wildtype. shares compounds with MEKK3 PB1 HTS. Alexa488-MEK5 binding to MEKK3; stronger effect = lower value. binding response (% of control), % at 10 µM. 1.8% of 5,900 active. AID 1894, 2009;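 active means binding response below 72% of control, or above a set upper limit, though filed actives all read lower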;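 further: 100% = DMSO only wells and 0% = binding blocked by excess unlabeled MEK5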
GRK2 inh confirm – GRK2 aptamer-displacing inhibitors, retest, confirmation, biochemical, cherry pick 1, bead flow cytometry | aptamer displacement, % at 10 µM | bead-bound GRK2, FAM-aptamer displacement | AID 504451, 2011 | shares compounds with GRK2 inh | 4% of 2,000 active;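 active means aptamer displacement above 40%, near three times the noise of non-fluorescent compounds, on plates passing quality checks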;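 further: negative values mostly reflect intrinsic compound fluorescence rather than true enhancement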
Aptamer quench 1 – counter-screen for GRK2 aptamer inhibitors: fluorescent aptamer quenchers | Fluorescent RNA aptamer beads, quenching, flow cytometry; stronger effect = higher value | shares compounds with GRK2 inh | 110 tested, under 10 active | fluorescence change (kMESF span), kMESF (concentration not given with the values);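 active means compounds whose bead fluorescence drops by more than 37 kMESF across the dose range, marking them as dye quenchers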
FAM quench CP1 – counter-screen for GRK2 aptamer inhibitors: fluorescent aptamer quenchers; 2,000 tested, under 10 active; AID 504580; shares compounds with GRK2 inh; Carboxyfluorescein RNA aptamer on beads, flow cytometry quenching; stronger effect = lower value; fluorescence response (% of DMSO), % at 10 µM;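 active means compounds that quench the bead-bound fluorescent RNA probe, cutting fluorescence to under half of the solvent control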;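 further: counterscreen run without GRK2 so only probe quenching by compound is measured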
GRK2 CP2 – GRK2 aptamer-displacing inhibitors, hit retest, confirmation, biochemical, cherry pick 2, bead flow cytometry | shares compounds with GRK2 inh | bead-bound GRK2, FAM-aptamer displacement | inhibition of aptamer binding, % at 10 µM | 360 tested, under 10 active | AID 504782, 2011;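 active means inhibition of aptamer binding above 40%, about triple the noise seen with nonglowing compounds, on plates passing quality control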;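 further: negative values mostly come from compounds that fluoresce themselves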
FAM quench CP2 – aptamer fluorescence quenching in GRK2 counter-screen. 360 tested, under 10 active. carboxyfluorescein RNA aptamer beads, flow cytometry quenching; stronger effect = lower value. shares compounds with GRK2 inh. AID 588494. fluorescence response vs DMSO, % at 10 µM;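 active means response vs DMSO under 50%, meaning signal dropped by over half, treated as fluorescence quencher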;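 further: labelled aptamer on streptavidin beads without GRK2 as a quench counter-screen; 100% = bead fluorescence of DMSO wells and lower means quenching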
FAM quench DR – quenchers of FAM-labeled RNA aptamer fluorescence, dose response, artefact control for GRK2 aptamer binding project, biochemical, powder set 1, flow cytometry; shares compounds with GRK2 inh; Bead-bound FAM RNA aptamer fluorescence quenching; stronger effect = lower value; fluorescence ratio to DMSO, % at 11.1 µM; 35 tested, under 10 active; AID 588496, 2011;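 active means compounds that dim the fluorescent label, raw bead signal shifting by over 33 units between lowest and highest dose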
An asterisk follows results filed as active; . = no result given; [ ] = remark or other dose.

SMILES | MEKK3 PB1 HTS | Beta2AR agonist | MEKK2wt PB1 HTS | MEKK2mut PB1 HTS | GRK2 inh | MEKK2wt confirm | MEKK2mut-MEK5 | MEKK3 confirm | GRK2 inh confirm | FAM quench CP1 | others
CC(C)NC(=O)Nc1cccc2c1O[C@H](CN(C)C(=O)NC1CCCCC1)[C@H](C)CN([C@H](C)CO)C2=O | . | -5.8 | . | . | 0.0 | . | . | . | . | .
CC(C)Cc1nnc(NC(=O)CCS(=O)(=O)c2ccc(Cl)cc2)s1 | 107.0 | -6.9 | 115.0 | 13.0 | 0.0 | . | . | . | -5.3 | 96.4
CCOc1ccccc1NC(=O)NC1CCN(CC(=O)Nc2ccc3c(c2)OCCO3)CC1 | 75.0*[inhibitor] | -9.6 | 82.0 | -7.0 | 0.0 | 101.0 | 4.0 | 103.0 | . | .
Cc1cc(OCCCN2CCCC2)ccc1Cl | 107.0 | 0.1 | 118.0 | 11.0 | 0.0 | . | . | . | . | .
Cc1ccc(NC(=O)CCCCCNS(=O)(=O)c2ccc(C)cc2)cc1 | 102.0 | 18.4 | 104.0 | 0.0 | 0.0 | . | . | . | . | .
NS(=O)(=O)c1ccc(NC(=S)NC2CC2)cc1 | 99.0 | -6.6 | 95.0 | -5.0 | 3.0 | . | . | . | . | .
CC1(C)CC(NC(=S)Nc2ccc(S(N)(=O)=O)cc2)CC(C)(C)N1 | 134.0* | 0.1 | 121.0 | 1.0 | 72.0* | 110.0 | 6.0 | 101.0 | -2.6 | 104.1
CNc1ccccc1C(C)(C)c1cc(-c2cccc([N+](=O)[O-])c2)no1 | 100.0 | -0.3 | 93.0 | -3.0 | 2.0 | . | . | . | . | .
CCc1ccc(N(C(=O)Cn2nnc(-c3ccccc3)n2)C(C(=O)NC2CCCCC2)c2ccccn2)cc1 (configuration not stated) | 106.0 | -2.4 | 101.0 | 1.0 | 8.0 | . | . | . | . | .
Cc1cc2ccccc2n1CCNC(=O)c1cccs1 | 34.0*[inhibitor] | -17.1 | 9.0*[inhibitor] | -36.0 | 98.0* | 26.0 | -27.0 | 70.0* | 80.6* | 88.2 | Aptamer quench 1=27.9;FAM quench DR=100.0
C#CCOCCOCCOCCNc1nc(N2CCN(C(=O)[C@H](Cc3cc4ccccc4[nH]3)n3cc([C@@H](N)CC(C)C)nn3)CC2)nc(N2CCN(C(=O)[C@H](Cc3cc4ccccc4[nH]3)n3cc([C@@H](N)CC(C)C)nn3)CC2)n1 | 118.0 | 21.9 | 258.0* | 112.0* | 70.0* | 289.0* | 132.0* | 112.0 | -49.4 | 96.3
O=C(NCCN1CCCCCC1)c1ccc(CS(=O)(=O)c2ccc(Br)cc2)o1 | 99.0 | -4.3 | 169.0* | 26.0* | 0.0 | 183.0 | 59.0 | 113.0 | . | .
CCC(/C=C1\Sc2ccc(OC)cc2N1CC)=C\c1sc2ccc(OC)cc2[n+]1CCCS(=O)(=O)[O-] | 56.0*[inhibitor] | -15.9 | 6.0*[inhibitor] | -45.0 | 91.0* | 17.0*[inhibitor] | -32.0 | 64.0* | 84.9* | 107.6 | Aptamer quench 1=1.7
CN(CC(=O)Nc1ccc(N2CCOCC2)cc1)CC(=O)Nc1ccccc1C#N | 106.0 | 0.4 | 118.0 | 31.0 | 0.0 | . | . | . | -0.3 | 94.3
COC(=O)c1c(NC(=O)CN2CCN(C(=O)c3ccco3)CC2)c2c(C)cccc2n1C | 122.0* | -7.3 | 120.0 | 18.0 | 2.0 | 95.0 | -3.0 | 101.0 | . | .
COc1cccc(C2c3[nH]c4ccccc4c3C[C@H]3C(=O)N(C4CCN(Cc5ccccc5)CC4)CC(=O)N23)c1 (some centres not stated) | 110.0 | 13.8 | 129.0 | 23.0 | 0.0 | . | . | . | -12.4 | 103.8
CCc1ccc(NC(=S)NC(=O)CC(C)C)cc1 | 148.0* | -0.8 | 110.0 | 1.0 | 69.0* | 104.0 | 11.0 | 108.0 | 0.4 | 101.8
COc1cc2c(C(=O)OCCN(C)C)c(CSc3ccccc3)n(C)c2cc1Br | 99.0 | 9.2 | 146.0* | -9.0 | 0.0 | 153.0 | 28.0 | 108.0 | . | .
O=C(c1ccccc1)c1c2c(cc3sc4ccccc4[n+]13)-c1cccc3cccc-2c13 | 91.0 | -166.3 | 60.0*[inhibitor] | -3.0 | 76.0* | 91.0 | -2.0 | 93.0 | 69.8* | 110.4 | Aptamer quench 1=-5.5
CCCCCC(=O)N1CC2(CC(c3cccc(NC(=O)CC(c4ccccc4)c4ccccc4)c3)=NO2)C[C@@H]1C(N)=O (some centres not stated) | 81.0*[inhibitor] | 3.3 | 96.0 | 3.0 | 0.0 | 98.0 | -11.0 | 98.0 | . | . | GRK2 CP2=-19.2;FAM quench CP2=96.0
C/C(Cn1nnc2ccccc21)=N\OC(=O)c1ccccc1C | 138.0* | -3.7 | 104.0 | 1.0 | 75.0* | 106.0 | 6.0 | 106.0 | -17.5 | 95.8
COc1ccc(C)cc1N(C(=O)COc1cccc(F)c1)c1nc2ccccc2s1 | 143.0* | 8.9 | 108.0 | 1.0 | 0.0 | 96.0 | -7.0 | 87.0 | . | .
COc1ccc(N/C=C/C(=O)C(F)(F)F)cc1 | 101.0 | -0.7 | 102.0 | 0.0 | 7.0 | . | . | . | . | .
CCOC(=O)C1=C(N)OC2=C(C(=O)CC(C)(C)C2)C1c1ccc(CC)s1 (configuration not stated) | 40.0*[inhibitor] | 2.6 | 41.0*[inhibitor] | -15.0 | 0.0 | 95.0 | -4.0 | 102.0 | . | .
